Test results from PubChem BioAssay.
Inconclusive results are not listed. Active and inactive are the calls of the source.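 The calls were made as follows: active = viability at or below 27.92% in each of two runs, the all-compound median minus 4 SD; inconclusive = no clear call, values can overlap the other calls; inactive = the rest.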

Test: growth suppression of PTEN-deleted HCT116, pilot screen, cell-based, HCT116 clonal line, CellTiter-Glo (AID 824);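 also: 0% = 20 µM Hyamine control and 100% = vehicle cell control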
Conditions: 60 h, at 10 µM, hits give low values

Row | Structure (SMILES) | viability
1 | Cc1nnc2n(-c3ccc(Cl)cc3)c(=O)c3c4c(sc3n12)CN(C)CC4 | 93.1% (inactive)
2 | O=c1oc2c3c4c(cc2s1)CCCN4CCC3 | 97.1% (inactive)
3 | Cc1cc(C)n2nc(SCc3nc4ccccc4[nH]3)nc2n1 | 95.5% (inactive)
4 | Cc1cc(C)cc(N(CC(=O)Nc2cccc(C)n2)S(=O)(=O)c2c(C)noc2C)c1 | 71.9% (inactive)
5 | COc1cccc(C2C3=C(N=C4SCC(=O)N42)c2ccccc2CC3)c1OC (stereo unspecified) | 68.5% (inactive)
6 | O=C(Cn1nc(Cc2ccncc2)c2ccccc2c1=O)N1CCN(C(=O)c2ccco2)CC1 | 107% (inactive)
7 | O=C(Nc1c(C(=O)NCc2ccco2)cnn1-c1ccccc1)c1ccc(F)cc1 | 96.8% (inactive)
8 | Cc1nc2ccc(S(=O)(=O)NC(C(=O)Nc3nccs3)C(C)C)cc2s1 (stereo unspecified) | 104% (inactive)
9 | Cn1nnnc1SCC(=O)N1CCN(c2ccccc2)CC1 | 99.6% (inactive)
10 | COc1cc2c(cc1OC)-c1nnc(C)n1C1(CCCC1)C2 | 94% (inactive)
11 | CS(=O)(=O)N(Cc1ccco1)CC(O)Cn1c2ccccc2c2ccccc21 (stereo unspecified) | 74.5% (inactive)
12 | COc1cccc(C2=NOC(C(=O)N3CCc4ccccc4C3)C2)c1 (stereo unspecified) | 95.5% (inactive)
13 | O=C(CC1Oc2ccccc2NC1=O)NCCCN1CCOCC1 (stereo unspecified) | 96.8% (inactive)
14 | CCOC(=O)N1CCN(C(=O)c2ccc(CS(=O)(=O)c3c(Cl)cccc3Cl)o2)CC1 | 100% (inactive)
15 | CCn1cc(SCC(=O)Nc2cc(C)on2)c2ccccc21 | 92.3% (inactive)
16 | COc1ccccc1N1CCN(C(=O)N2CCOCC2)CC1 | 96.8% (inactive)
